# MITF primary: human MITF inhibition, primary screen; inhibition, % at 2.6 µM; actives 0.91% (n = 650,000); O75030; AlphaScreen MITF homodimerization, bead proximity signal; in the data active = inhibition above about 50%;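 also: 0% = vehicle wells with protein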
# FBW7 act: human FBW7 E3 ligase activation, primary screen. actives 0.13% (n = 650,000). normalized activity (activation), % at 26.1 µM. Q969H0. AlphaScreen FBW7–phospho-cyclin E peptide binding, activator screen; in the data active = normalized activity above about 1.9%;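 also: purified mutant Fbw7 with reduced substrate affinity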
# TEAD-YAP block: TEAD-YAP interaction inhibition. HEK-TIYL cells, TEAD-Gal4/YAP UAS-luciferase luminescence. inhibition, % at 9.12 µM. actives 1.4% (n = 640,000). AID 1259422; in the data active = inhibition above about 32%;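 also: 0% = median of test compound wells and 100% = reference inhibitor wells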
# GPR151 activ: activators of human GPR151; Q8TDV0; PathHunter beta-arrestin GPR151 cells, luminescence; activation, % at 11.2 µM; actives 1% (n = 650,000); in the data active = activation above about 4.9%;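 also: 0% = median of compound wells and 100% = cells with positive control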
# GPR151 conf act: human GPR151 activation, confirmation screen; GPR151 PathHunter beta-arrestin cells, luminescence, 90 min; % of EA-reagent control over plate median; activation, % at 11.2 µM; shares compounds with GPR151 activ; 6,700 tested, under 10 active;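 active = mean percent activation across replicates above the confirmation screen cutoff of 4.91%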
# GPR119 counter: counter-screen for GPR151 activators: effect on human GPR119 | shares compounds with GPR151 activ | GPR119 PathHunter beta-arrestin cells, luminescence, 90 min; 0 = compound-well median, 100 = enzyme-acceptor control | activation, % at 11.2 µM | actives 0.3% (n = 6,700);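 active = mean percent activation in the counterscreen above 29.09%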;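 also: counterscreen on off-target GPR119 to flag nonselective hits from the GPR151 activator screen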
# Target sequence (Q8TDV5 whole entry, looked up): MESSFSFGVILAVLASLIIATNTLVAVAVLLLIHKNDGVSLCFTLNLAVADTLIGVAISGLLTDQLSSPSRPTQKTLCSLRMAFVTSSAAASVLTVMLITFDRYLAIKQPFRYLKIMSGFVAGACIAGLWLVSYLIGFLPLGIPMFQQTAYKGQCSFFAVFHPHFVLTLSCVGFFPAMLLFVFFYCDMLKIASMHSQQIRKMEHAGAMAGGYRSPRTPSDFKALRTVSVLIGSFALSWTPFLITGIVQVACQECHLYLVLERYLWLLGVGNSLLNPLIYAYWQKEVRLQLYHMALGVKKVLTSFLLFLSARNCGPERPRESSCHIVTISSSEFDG
# * marks the source's active call; other numbers are inactive results; / = not tested or not shown; ! = not confirmed by another sample. Compounds with a hit are over-represented: about 3.5% of the library has one in this group of screens.
SMILES,MITF primary,FBW7 act,TEAD-YAP block,GPR151 activ,GPR151 conf act,GPR119 counter
O=C(CN(C(=O)CCC(=O)Nc1nccs1)c1cccc(F)c1)NCC1CCCO1 (centres undefined),11,1,-5,9.2*,1,0
Cc1nc(Nc2cc(Cl)ccc2Cl)nc(Nc2cc(Cl)ccc2Cl)c1[N+](=O)[O-],19,0,-1,0,/,/
COc1cc(/C=N/Nc2ccc3nnc(C)n3n2)ccc1O,24,0,1,8.9*,0,11
Cc1cccc(C)c1NC(=O)C(=O)NCCc1ccc(F)cc1,-7,0,-6,6.4*,0,-5
CC(=O)NC(Cc1ccccc1)C(=O)NC(CCC(=O)O)C(=O)O (centres undefined),-4,0,4,-1,/,/
CC(=O)Nc1c2c(nn1-c1nc3ccccc3s1)CCC2,10,1,-10,0,/,/
COC(=O)C1=C(C)NC(=O)N(C(C)=O)C1c1cccs1 (centres undefined),6,0,-5,0,/,/
COc1ccccc1-n1c(SCC2OCCO2)nc2c(sc(=S)n2CCc2ccccc2)c1=O,20,0,11,-1,/,/
CCOc1ccc(CC(=O)Nc2ccc(I)cc2)cc1OCC,6,0,-5,6.0*,0,-21
CC(=O)N1CCC2(CC1)N=C(C)C(c1ccccc1)=N2,4,0,-3,7.1*,0,11
COc1ccc(OC)c(NC(=O)CC(C)S(=O)(=O)c2cc3c(cc2C)NC(=O)CO3)c1 (centres undefined),-6,0,-7,5.1*,0,-2
CN(Cc1ccccc1)S(=O)(=O)c1ccc2[nH]c(=O)c(=O)[nH]c2c1,-5,0,6,5.2*,0,1
CCOC(=O)c1cc[n+](CC(=O)c2cccc([N+](=O)[O-])c2)cc1,4,0,5,-2,/,/
O=C(NCCCN1CCOCC1)c1ccc2c(=O)n(C3CCCC3)c(=S)[nH]c2c1,-11,0,4,-1,/,/
COc1ccc(CCNc2nc(-c3ccc(C(N)=O)cc3)nc3c2ncn3C2CCCCC2)cc1,-1,0,9,-1,/,/
O=C(CCCc1ccccc1)Nc1ccc(F)cc1,-4,0,-90,6.1*,-1,-13
O=C(c1oc2ccccc2c1N1CCCCC1)N1CCCCC1,0,0,10,5.0*,-1,0
CCOc1ccc(-n2cc(-c3ccccc3)c3c(NCCOCCO)ncnc32)cc1,-5,0,6,0,/,/
CCOC(=O)c1nc(N)nc(Nc2ccccc2)n1,15,-1,9,11*,0,1
O=C(Cn1cncn1)N/N=C/c1ccccc1Cl,12,0,1,1,/,/
CC1(C)C2CC[C@]3(C)C(C(=O)C=C4[C@@H]5C[C@@](C)(C(=O)O)CC[C@]5(C)CC[C@]43C)[C@@]2(C)CC[C@@H]1OC(=O)CCC(=O)O (some centres undefined),10,0,0,5.2*!,1,5
Cc1nn(C)c(C)c1-c1nccc(NCc2nc3ccccc3[nH]2)n1,-4,0,-3,5.9*,0,-4
O=C(OCc1nc2ccccc2s1)C1CCN(C2=NS(=O)(=O)c3ccccc32)CC1,7,0,-6,5.6*,1,12
O=C(Cn1nnc2ccccc21)Nc1ccc2c(c1)CCC2,-3,0,-54,0,/,/
CCN1CCN(C(=O)c2nc(-c3cccc(F)c3)n3c2CCCCC3)CC1,2,0,9,5.5*,1,3
SMILES,MITF primary,FBW7 act,TEAD-YAP block,GPR151 activ,GPR151 conf act,GPR119 counter
Cc1cc(/C=C(\C#N)c2nc3ccccc3[nH]2)c(C)n1C1CC1,-1,0,-30,2,/,/
CC(=O)Nc1ccc(Nc2cc(Cl)c3nonc3c2[N+](=O)[O-])cc1,0,0,1,-1,/,/
Cc1cc(CSc2ccccc2)ccc1NS(C)(=O)=O,4,0,-26,5.3*,0,-4
O=C(CN(c1ccccc1Cl)S(=O)(=O)c1ccccc1)NC1CC1,-2,0,-4,5.9*,0,-5
Cc1ccc2nc(-c3cccc(NC(=O)c4cc(Br)ccc4Cl)c3)oc2c1,0,0,7,-1,/,/
COc1ccc2[nH]c(C)c(Br)c(=O)c2c1,-3,0,6,6.4*,0,5
CCOC(=O)N1CCN(C(=S)Nc2ccc(C)cc2)CC1,-2,1,-7,6.0*!,2,11
CCC(C)c1ccc(NC(=O)CSc2nnnn2-c2ccc(OC)cc2)cc1 (centres undefined),13,1,6,5.6*,1,0
Cc1cc(C)n2nc(SCc3ccc([N+](=O)[O-])cc3)nc2n1,-4,0,-6,0,/,/
COc1ccc(/C(C)=N/Nc2cccc(C)c2)c(O)c1,-11,0,-13,3,/,/
COc1ccc(-c2noc(COc3ccc4c(c3)OCO4)n2)cc1,9,1,3,5.1*,0,-1
Cc1ccc(S(=O)(=O)Nc2ccc(NC(=O)C3CCCCC3C(=O)O)cc2)cc1 (centres undefined),-2,0,6,0,/,/
Cc1cccc(Nc2nc3nonc3n3cnnc23)c1C,-3,0,-2,5.8*,1,6
COc1ccc(/C=c2/sc3nc4ccccc4n3c2=O)c(OC)c1,19,0,-24,-1,/,/
COc1ccc(C2CC(C(F)(F)F)n3ncc(C(=O)NC(C)C)c3N2)cc1OC (centres undefined),2,0,-6,-1,/,/
O=C1NC(=O)C(=Cc2cc(Br)ccc2OCc2ccccc2F)C(=O)N1,2,0,-10,14*,-1,9
CCC1=NN2C(=N)/C(=C/c3cn(CCOc4cc(C)cc(CC)c4)c4ccccc34)C(=O)N=C2S1,13,0,6,0,/,/
CCC(=O)N1CCN=C1SCc1cccc(C)c1,1,0,2,7.1*,1,9
COC(=O)c1ccccc1NC(=O)CN(c1ccc(F)c(Cl)c1)S(C)(=O)=O,8,0,5,13*,-2,31*
O=C(CN(c1ccccc1)S(=O)(=O)c1ccccc1)N1CCN(c2ccccc2)CC1,10,0,3,1,/,/
COc1ccc(N2C(=O)CSC2c2cccc(F)c2)cc1Cl (centres undefined),12,0,-5,1,/,/
CCCOc1ccc(/C(O)=C2\C(=O)C(=O)N(CCN(C)C)C2c2ccc(OC)c(OC)c2)c(C)c1 (centres undefined),-6,0,-7,1,/,/
COCCNC(=O)C1C2C=CC3(CN(Cc4ccc(C)cc4)C(=O)C13)O2 (centres undefined),-3,0,-1,14*,1,11
O=C(O)CNC(=O)C(Cc1ccc(F)cc1)NC(=O)c1ccccc1 (centres undefined),13,0,-3,1,/,/
